The record followed here is PubChem BioAssay AID1626 (SRMLSC, 2009).

Molecules are shown by their SMILES. Among all 220,000 compounds or so, about 2,000 (0.91%) were called active. Roughly 2% stayed inconclusive and do not appear here. Not all results are given here. Results with a measured potency or affinity are listed apart. Values without a mark were called inactive. Cut-off read from the data, not from the text of the source: inconclusive = inhibition above about 80% without an active follow-up result; inactive = below that; test concentration not stated here.

As a reminder, the inhibition is the relative decrease from the control value, in per cent.

This experiment is described as follows: M. tuberculosis H37Rv growth inhibitors, H37Rv strain (AID 1626).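 Note: bacteria incubated seven days before Alamar blue readout; 0% = bacteria only wells and 100% = bacteria with antibiotic wells.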 As to conditions: stronger effect = higher value, concentration not given here.
Regarding `C=CCNC(=O)COC(=O)CCC(=O)c1cccs1`, the inhibition is -6.43%.
For `CCC1=C(OC(=O)N(CC)CC)N2C(=O)OC(=NCc3ccccc3)[C@]2(C)[C@H]2C1=CC[C@H]1C(=O)N(CC(=O)OC)C(=O)[C@H]12`, the inhibition was 6.67%.
The value for `COc1ccccc1-c1nc(C#N)c(N2CCN(c3ccccc3)CC2)o1` was 0.35%.
For `O=C(NCCN1CCN(c2cccc(Cl)c2)CC1)c1ccc(CSc2nc3ccncc3[nH]2)cc1`, the inhibition was 12.1%.
The figure for `COc1ccc(Cl)cc1N(CC(=O)N/N=C/c1ccc(OC(C)C)cc1)S(=O)(=O)c1ccc(C)c([N+](=O)[O-])c1` is 2.6%; for `NC(=O)NC(=O)COC(=O)c1sc2ccccc2c1Cl` it is -8.02%.
The figure for `CC1CCCC(NC(=O)COC(=O)COc2ccccc2Cl)C1C` (centres undefined) is -6.56%; for `NC(=O)COC(=O)c1sc2ccccc2c1Cl` it is 59.5%.
The figure for `CC1CCCC(NC(=O)COC(=O)Cc2ccccc2)C1C` (centres undefined) is -10.6%; for `O=C(NCc1ccccc1F)Nc1ccc([N+](=O)[O-])cc1` it is -8.88%; for `COC(=O)c1c(NC(=O)CC2SC(N)=NC2=O)sc2c1CCCC2` (centres undefined) it is 0.3%.
With `COC(=O)c1c(NC(=O)CC2SC(N)=NC2=O)sc2c1CCC(C)C2` (centres undefined), the inhibition was 10.2%.
The figure for `Nc1nc(CN2CCN(c3ccccc3F)CC2)nc(Nc2ccc3c(c2)OCCO3)n1` is 12.1%.
The value for `CC(C)COc1ccc(-c2nnn(CC(=O)N3CCCC3)n2)cc1` was 2.29%; that for `CCCOc1ccc(-c2nnn(CC(=O)OCC)n2)cc1` was 79.1%.
Take `COCCNC(=O)C(c1ccc(C)o1)N(C(=O)Cn1nnc2ccccc21)c1ccccc1` (centres undefined): the inhibition is 4.15%.
For the molecule `O=C(c1ccc2c(c1)[nH]c(=S)n1c3ccccc3nc21)N1CCN(c2ncccn2)CC1`, the inhibition was -5.02%.
On to `COc1ccc(N2CCN(C(=O)c3ccc4c(c3)[nH]c(=S)n3c5ccccc5nc43)CC2)cc1`, for which the inhibition was -4.09%.
In the case of `Cc1csc2nc(CNS(=O)(=O)c3ccc4c(c3)CCCC4)cn12`, the inhibition is -3.26%.
With `CC(C)(C)c1ccc(Oc2ccc(NC(=O)C3CC=CCC3C(=O)O)cc2)cc1` (centres undefined), the inhibition was 3.77%.
For the molecule `Cc1cnc(C(=O)Nc2ccc(C(C)C)cc2)cn1`, the inhibition is 13.7%.
The value for `CCc1ccc(NC(=O)C2CC=CCC2C(=O)O)cc1` (centres undefined) was -2.56%; that for `Cc1cnc(C(=O)Nc2ccc(F)cc2)cn1` was -5.16%; that for `O=S(=O)(NC1CCCCCCC1)c1cccs1` was 2.84%.
In the case of `CC/C=C\[C@H](O)[C@H](O)C1=C(C)C(=O)[C@]2(O1)C(=O)N[C@@](OC)(C(=O)c1ccccc1)C2O` (some centres undefined), the inhibition was -6.03%.
The figure for `CCOC(=O)C(/C(C)=N/NC(=O)C1CC1c1ccccc1)C(C)C` (centres undefined) is 2.71%.
In the case of `CCCCc1nc2sc3c(=O)n(N)cnc3c2c2c1CCC2`, the inhibition is -0.89%.
Take `CCCCc1nc2sc3c(SCC(=O)NCc4ccco4)ncnc3c2c2c1CCC2`: the inhibition was -4.26%.
`COCCCNC(=O)c1c(NC(=O)C2COc3ccccc3O2)sc2c1CCCC2` (centres undefined): the inhibition is -1.45%.
With `COc1ccc(OC)c(S(=O)(=O)N2Cc3ccccc3CC2C(=O)O)c1` (centres undefined), the inhibition is -11.6%.
As for `CC(=O)Nc1ccc(NC(=O)CCCCCN2C(=O)c3ccccc3C2=O)cc1`, the inhibition was 1.79%.
The figure for `CCN1/C(=C\C=C2\C(=O)N(C)C(=S)N2C)Sc2ccccc21` is 16%.
Take `CCN1/C(=C2\SC(=S)N(Cc3ccccc3)C2=O)Sc2ccccc21`: the inhibition is 5.93%.
The value for `CC(=O)Nc1ccc2c(c1)nc1n2CCN(C(C)c2ccccc2)C1` (centres undefined) was 5.76%.
The value for `O=C(c1ccc(F)cc1)N1CCCCC(S(=O)(=O)c2ccccc2)C1=O` (centres undefined) was 6.14%; that for `N#CCSc1nc2ccccc2c(=O)n1CCCC(=O)NCC1CCCO1` (centres undefined) was -1.98%; that for `Cc1ccc(C(=O)OCC(=O)c2ccc[nH]2)s1` was 7.67%.
The figure for `O=C(COC(=O)c1ccc[nH]c1=O)c1ccc(Cl)s1` is -0.06%; for `O=C1NC(O)(c2ccccc2)Oc2ccccc21` (centres undefined) it is -6.9%; for `Cc1[nH][nH]c(=O)c1C(c1ccc(-c2ccc(Cl)c(Cl)c2)o1)c1c(C)[nH][nH]c1=O` it is 60.8%.
Regarding `Cc1[nH][nH]c(=O)c1C(c1ccc(-c2ccc(F)cc2)o1)c1c(C)[nH][nH]c1=O`, the inhibition is 4.51%.
The figure for `O=C(CN1CCC(N2CCCCC2)CC1)N1CCOCC1` is 5.06%; for `CCOC(=O)N1CCN(C(c2ccc(C(C)C)cc2)c2sc3nc(C)nn3c2O)CC1` (centres undefined) it is 0.52%.
The value for `COc1ccc(Cl)cc1S(=O)(=O)NCc1cccnc1` was -12%; that for `O=S(=O)(Nc1ccc(-c2nnc(SCc3ccc(Cl)cc3)o2)cc1)c1ccccc1` was 5.83%; that for `O=c1cc(CSc2nnc(COc3ccccc3)n2-c2ccccc2)c2ccccc2[nH]1` was 3.7%.
The figure for `Cc1cccc(OCc2nnc(SCc3cc(=O)[nH]c4ccccc34)n2-c2ccccc2)c1` is 4.6%.
As for `COc1ccc(-c2cc(C(=O)Nc3cc(OC)c(OC)c(OC)c3)no2)cc1OC`, the inhibition was -1.57%.
The figure for `COCCNC(=O)c1cc(-c2ccc(OC)c(OC)c2)on1` is 6.55%; for `CCOC(=O)c1ccc(NC(=O)CSc2nc3c(c(=O)n2CC)SC(C)C3)cc1` (centres undefined) it is 7.17%.
As to `CCCSc1cc(NCCOC(=O)CCC)c([N+](=O)[O-])c2nonc12`, the inhibition is 56.8%.
The value for `CCCSc1cc(NCCOC(C)=O)c([N+](=O)[O-])c2nonc12` was 2.64%.
The figure for `CC(C)CCSc1cc(NCCO)c([N+](=O)[O-])c2nonc12` is -2.23%.
The value for `CC(=O)OCCNc1cc(SC(C)C)c2nonc2c1[N+](=O)[O-]` was 1.55%.
Turning to `COC(=O)c1cc2ccsc2n1CC(=O)Nc1cc(C)cc(C)c1`, the inhibition was -0.8%.
Regarding `Cc1cc(NCCOCCO)n2ncc(-c3ccc(Cl)cc3)c2n1`, the inhibition was 8.65%.
Regarding `Cc1cc(NCCCN2CCOCC2)n2ncc(-c3ccc(Cl)cc3)c2n1`, the inhibition was 4.89%.
Take `CC(C)(C)c1cc(C(F)(F)F)n2ncc(-c3ccccc3)c2n1`: the inhibition was 3.89%.
The figure for `CC(C)Nc1cc(C(C)(C)C)nc2c(-c3ccccc3)cnn12` is -1.54%.
